# Experimental data from the antibiotic and cytotoxicity screens of Wong et al. (2023).
# About 1,500 (3.8%) of roughly 39,000 compounds were called active. The entries come from a sample that favours actives as a whole.
# System: HSkMC (human skeletal muscle cells)
# Experiment: cytotoxicity call (relative viability < 0.9)
# Conditions: 10 µM
row,SMILES,cytotoxicity call
1,COc1ccc(S(=O)(=O)Nc2ccc3c(c2)C(=O)N([C@@H](C)CO)C[C@@H](C)[C@@H](CN(C)C(=O)Nc2ccccc2)OCCCC[C@@H](C)O3)cc1,inactive
2,C[C@H]1CN([C@@H](C)CO)C(=O)c2cccc(NS(=O)(=O)c3cn(C)cn3)c2O[C@@H]1CN(C)C(=O)NC1CCCCC1,inactive
3,NCc1nncn1-c1ccccc1,inactive
4,COc1ccc(NC(=O)Nc2ccc3c(c2)C(=O)N([C@@H](C)CO)C[C@H](C)[C@H](CN(C)Cc2ccc4c(c2)OCO4)OCCCC[C@H](C)O3)cc1,active
5,O=C(c1ccc(Cl)cc1)c1coc2c1cc(O)c1ccccc12,active
6,C[C@H](CO)N1C[C@H](C)[C@@H](CN(C)Cc2ccc(C(F)(F)F)cc2)Oc2ccc(NS(=O)(=O)c3ccc(Cl)cc3)cc2CC1=O,inactive
7,COc1ccc(S(=O)(=O)Nc2ccc3c(c2)C(=O)N([C@H](C)CO)C[C@H](C)[C@H](CN(C)Cc2ccccc2)OCCCC[C@H](C)O3)cc1,inactive
8,C[C@@H]1CCCCO[C@@H](CN(C)C(=O)C2CCCCC2)[C@@H](C)CN([C@@H](C)CO)C(=O)c2cc(NC(=O)CCC(F)(F)F)ccc2O1,inactive
9,COc1cc(N2CCC(N3CCN(C)CC3)CC2)ccc1Nc1ncc(Cl)c(Nc2ccccc2S(=O)(=O)C(C)C)n1,active
10,C[C@@H]1CN([C@H](C)CO)C(=O)c2cc(NC(=O)NC3CCCCC3)ccc2O[C@@H](C)CCCCO[C@H]1CN(C)C(=O)NC1CCCCC1,inactive
11,C[C@H](CO)N1C[C@H](C)[C@@H](CN(C)C(=O)Nc2cccc3ccccc23)Oc2c(NC(=O)C3CCCCC3)cccc2C1=O,inactive
12,COc1ccc(NC(=O)Nc2cccc3c2O[C@@H](CN(C)Cc2ccc(Oc4ccccc4)cc2)[C@@H](C)CN([C@H](C)CO)C3=O)cc1,active
13,C[C@H]1CCCCO[C@H](CN(C)C(=O)Nc2ccc3c(c2)OCO3)[C@@H](C)CN([C@@H](C)CO)C(=O)c2cc(NC(=O)CCC(F)(F)F)ccc2O1,inactive
14,C[C@H]1CCCCO[C@H](CN(C)Cc2ccc3c(c2)OCO3)[C@@H](C)CN([C@@H](C)CO)C(=O)c2cc(NC(=O)Nc3cccc4ccccc34)ccc2O1,inactive
15,CN(C)C1CCN(C(=O)c2cnc(-c3noc4cc(-c5cccc(C(F)(F)F)c5)ccc34)s2)CC1,active
16,COc1ccc(NC(=O)Nc2cccc3c2O[C@@H](CN(C)Cc2ccc(-c4ccccc4)cc2)[C@@H](C)CN([C@H](C)CO)C3=O)cc1,inactive
17,C[C@@H]1CCCCO[C@@H](CN(C)S(=O)(=O)c2ccc(F)cc2)[C@@H](C)CN([C@@H](C)CO)C(=O)c2cc(NC(=O)Nc3ccc(F)cc3)ccc2O1,inactive
18,C[C@@H]1CCCCO[C@H](CN(C)Cc2ccc3c(c2)OCO3)[C@H](C)CN([C@@H](C)CO)C(=O)c2cc(NC(=O)Nc3ccc4c(c3)OCO4)ccc2O1,active
19,C[C@H]1CN([C@@H](C)CO)C(=O)c2cc(NC(=O)Cc3cn(C)c4ccccc34)ccc2O[C@H]1CN(C)Cc1ccc(C(=O)Nc2ccccc2N)cc1,inactive
20,O=S(=O)(N1CCOCC1)n1nnc2ccccc21,inactive
21,C[C@H](CO)N1C[C@H](C)[C@H](CN(C)S(=O)(=O)c2cccs2)Oc2ccc(NS(=O)(=O)c3cn(C)cn3)cc2C1=O,inactive

row,SMILES,cytotoxicity call
1,C[C@H]1CN([C@@H](C)CO)C(=O)Cc2cc(NC(=O)Nc3ccc(F)cc3)ccc2O[C@H]1CN(C)Cc1ccc(C(=O)Nc2ccccc2N)cc1,active
2,C[C@H]1CCCCO[C@H](CN(C)Cc2ccc(C(F)(F)F)cc2)[C@@H](C)CN([C@@H](C)CO)C(=O)c2cc(N(C)C)ccc2O1,inactive
3,COc1ccc([C@@H]2CC=CC[C@H](C)Oc3ccccc3C(=O)N(C)[C@@H](Cc3ccccc3)C(=O)N2)c(OC)c1,active
4,C[C@H]1CN([C@@H](C)CO)C(=O)c2cccc(NC(=O)Nc3ccc(C(F)(F)F)cc3)c2O[C@@H]1CN(C)Cc1ccc(C(F)(F)F)cc1,inactive
5,C[C@H](CO)N1C[C@H](C)[C@H](CN(C)C(=O)Nc2cccc(Cl)c2Cl)OCc2ccccc2-c2c(n(C)c3ccccc23)C1=O,inactive
6,C[C@@H]1CN([C@@H](C)CO)C(=O)c2cc(NC(=O)CCN3CCOCC3)ccc2O[C@@H]1CN(C)S(C)(=O)=O,inactive
7,C[C@@H]1CN([C@H](C)CO)C(=O)Cc2cc(NS(=O)(=O)c3ccc(F)cc3)ccc2O[C@@H]1CN(C)Cc1ccc(-c2ccccc2)cc1,active
8,COC(=O)C[C@H]1C=C[C@H](N)[C@H](CO)O1,inactive
9,C[n+]1c2cc(N)ccc2cc2ccc(N)cc21.[Cl-],inactive
10,O=C(C[C@H]1CC[C@@H](NC(=O)c2cccnc2)[C@@H](CO)O1)NCCN1CCCCC1,inactive
11,C[C@@H]1CN([C@@H](C)CO)C(=O)c2ccccc2-c2ccccc2CO[C@@H]1CN(C)Cc1cccc(C(F)(F)F)c1,active
12,C[C@H](CO)N1C[C@H](C)[C@H](CN(C)C(=O)Cc2ccccc2)OCCCC[C@H](C)Oc2ccc(NC(=O)Nc3ccc(C(F)(F)F)cc3)cc2C1=O,inactive
13,C[C@H]1CN([C@@H](C)CO)C(=O)c2cccc(NC(=O)C3CCOCC3)c2O[C@H]1CN(C)S(=O)(=O)c1cn(C)cn1,inactive
14,Cc1ccc(S(=O)(=O)N[C@@H](Cc2ccccc2)C(=O)NCCCn2cc(C(=O)NO)nn2)cc1,inactive
15,O=C1CN(S(=O)(=O)Cc2ccccc2)C[C@@H]2[C@H](c3ccc(C#Cc4cccc(F)c4)cc3)[C@@H](CO)N12,inactive
16,CC(=O)OC1CC2C(C)(C)C=CCC2(C)C2CCC3(C)C(c4ccoc4)OC(=O)C4OC43C12C (centres undefined),inactive
17,CCS(=O)(=O)NCC[C@H]1CC[C@H](NC(=O)Cc2ccccn2)[C@H](CO)O1,inactive
18,C[C@@H]1CCCCO[C@H](CN(C)Cc2ccc(C(=O)O)cc2)[C@H](C)CN([C@H](C)CO)C(=O)c2cc(NC(=O)Nc3ccc(C(F)(F)F)cc3)ccc2O1,inactive
19,C[C@@H]1CN([C@@H](C)CO)C(=O)c2cc(NC(=O)Cn3cnnn3)ccc2O[C@@H]1CN(C)Cc1ccc(Cl)c(Cl)c1,inactive
20,COc1ccc(S(=O)(=O)Nc2ccc3c(c2)C(=O)N([C@@H](C)CO)C[C@H](C)[C@H](CN(C)Cc2ccc(Cl)c(Cl)c2)OCCCC[C@@H](C)O3)cc1,active
21,C[C@H]1CN([C@@H](C)CO)C(=O)c2c(c3ccccc3n2C)-c2ccccc2CO[C@H]1CN(C)C(=O)c1ccc(F)cc1,inactive

row,SMILES,cytotoxicity call
1,CC1CC2C3CCC4=CC(=O)C=CC4(C)C3(Cl)C(O)CC2(C)C1(OC(=O)c1ccco1)C(=O)CCl (centres undefined),active
2,C[C@@H]1CCCCO[C@@H](CN(C)Cc2ccc(Cl)c(Cl)c2)[C@H](C)CN([C@H](C)CO)C(=O)c2cc(NC(=O)NC3CCCCC3)ccc2O1,inactive
3,COc1ccc(CN(C)C[C@@H]2Oc3c(NC(=O)c4cc(C)nn4C)cccc3C(=O)N([C@H](C)CO)C[C@H]2C)cc1,inactive
4,C[C@H](CO)N1C[C@H](C)[C@@H](CN(C)Cc2ccc(Oc3ccccc3)cc2)Oc2ccc(NS(=O)(=O)c3ccc(Cl)cc3)cc2CC1=O,inactive
5,C[C@@H]1CN([C@@H](C)CO)C(=O)c2cc(NC(=O)Nc3ccc4c(c3)OCO4)ccc2O[C@@H](C)CCCCO[C@@H]1CN(C)Cc1ccc(C(=O)O)cc1,inactive
6,COc1ccc(CCNC(=O)[C@@]2(Sc3ccc(C)cc3)CC(=O)N(C3CCCCC3)[C@@H]2c2ccc(CO)cc2I)cc1,inactive
7,COc1cccc(S(=O)(=O)N2C[C@H](O)COC[C@@H]3O[C@H](CC(=O)N4CCOCC4)CC[C@H]32)c1,inactive
8,N=c1ccn2c(n1)O[C@H]1[C@H](O)[C@@H](CO)O[C@H]12,active
9,O=C(C[C@H]1CC[C@@H]2[C@H](COC[C@H](O)CN2S(=O)(=O)c2ccccc2)O1)NCc1ccc(-c2ccccc2)cc1,inactive
10,COc1ccc(NC(=O)Nc2ccc3c(c2)C(=O)N([C@H](C)CO)C[C@H](C)[C@H](CN(C)Cc2ccc(C(=O)O)cc2)OCCCC[C@H](C)O3)cc1,inactive
11,CN(C)CCCCNC(=O)[C@H]1C[C@H]2C(=O)N3CCC[C@H]3C(=O)N2[C@H]1c1cccc(OCCO)c1,inactive
12,c1ccc(CCN2CCNCC2)nc1,inactive
13,Cc1ccc(S(=O)(=O)Nc2ccc3c(c2)C(=O)N([C@H](C)CO)C[C@H](C)[C@H](CN(C)Cc2ccc(C(F)(F)F)cc2)O3)cc1,inactive
14,c1csc(CNc2ccc(NCc3cccs3)cc2)c1,inactive
15,C[C@@H]1CN([C@H](C)CO)C(=O)c2cc(NC(=O)Cc3cn(C)c4ccccc34)ccc2O[C@@H]1CN(C)Cc1ccc(Oc2ccccc2)cc1,inactive
16,COc1ccc2c3c([nH]c2c1)[C@H](CO)N(C[C@]13CN(C)C1)C(=O)CN1CCOCC1,inactive
17,C[C@H]1CN([C@@H](C)CO)C(=O)Cc2cc(NC(=O)Cc3cn(C)c4ccccc34)ccc2O[C@@H]1CN(C)Cc1ccc(Cl)c(Cl)c1,active
18,COc1ccc(NC(=O)N(C)C[C@@H]2Oc3ccc(NC(=O)Nc4cccc5ccccc45)cc3CC(=O)N([C@H](C)CO)C[C@@H]2C)cc1,inactive
19,CCCNC(=O)N(C)C[C@@H]1Oc2cc(C#Cc3cccc(F)c3)ccc2S(=O)(=O)N([C@@H](C)CO)C[C@H]1C,inactive
